In PubChem BioAssay (NCI):
This is part of a sample that, as a whole, favours compounds with a hit. Of some 79,000 tested, about 15% had one in any assay. Calls of active or inactive are those of the source. Rule as the data show it: active = growth inhibition above about 70%; inactive = the rest. Where a SMILES comes first, the peptide text is derived from it.

Legend:
[1] = NCI Yeast Anticancer Drug Screen. Data for the rad50 strain (AID 155);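 also: 0% = growth of vehicle-only cultures of the same strain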; settings: S. cerevisiae rad50 strain growth inhibition; at 50.0 µM; hits give high values
How it was run: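 Relative growth inhibition (compound vs vehicle) was measured in yeast with a defined repair-gene alteration.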

[2] = NCI Yeast Anticancer Drug Screen. Data for the mec2-1 strain (AID 157); settings: S. cerevisiae mec2-1 strain, at 50.0 µM, hits give high values
How it was run: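 Compounds were applied to mec2-1 yeast cells. Their growth was then compared with that of vehicle-treated cultures to give growth inhibition.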

[3] = NCI Yeast Anticancer Drug Screen. Data for the sgs1 mgt1 strain (AID 161);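 also: 0% = growth of cultures given vehicle only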; settings: S. cerevisiae sgs1 mgt1 strain, at 50.0 µM, hits give high values
How it was run: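 Compounds are added to genetically altered yeast, and growth is compared with cultures given vehicle alone to give percent inhibition.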

[4] = NCI Yeast Anticancer Drug Screen. Data for the cln2 rad14 strain (AID 165);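 also: 0% = growth equal to vehicle treated cultures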; settings: S. cerevisiae cln2 rad14 strain, at 50.0 µM, hits give high values
How it was run: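 Strain: cln2 rad14 yeast, altered in cell cycle control and DNA damage repair. Read-out: growth inhibition vs vehicle.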

[5] = NCI Yeast Anticancer Drug Screen. Data for the bub3 strain (AID 167); settings: S. cerevisiae bub3 mutant strain, at 50.0 µM, hits give high values
How it was run: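 Screening used yeast with an engineered genetic alteration affecting cell cycle control. Compound-exposed cultures were compared with vehicle cultures, and reduced growth was taken as inhibition.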

[6] = NCI Yeast Anticancer Drug Screen. Data for the mlh1 rad18 strain (AID 175); settings: S. cerevisiae mlh1 rad18 strain growth inhibition; at 50.0 µM; hits give high values
How it was run: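 A repair-deficient yeast strain is exposed to test compound, and growth is scored relative to vehicle-treated controls.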

| Compound | growth inhibition [1] | growth inhibition [2] | growth inhibition [3] | growth inhibition [4] | growth inhibition [5] | growth inhibition [6] |
| --- | --- | --- | --- | --- | --- | --- |
| O=C(Sc1ccccc1)C1OC1c1ccccc1 (centres undefined) | 70.2% (active) | 28.6% (inactive) | 22.6% (inactive) | 60.8% (inactive) | 63.1% (inactive) | 80.5% (active) |
| O=[N+]([O-])c1ccc(N/N=C/C(Br)(Br)Br)c([N+](=O)[O-])c1 | -5.85% (inactive) | -0.65% (inactive) | -21.2% (inactive) | -11.9% (inactive) | -14.4% (inactive) | -27.9% (inactive) |
| CCc1cc(CC)n2cnnc2n1 | 16.7% (inactive) | -3.75% (inactive) | -9% (inactive) | -29.6% (inactive) | 7.2% (inactive) | -8.5% (inactive) |
| CSCCOC(=O)C1C2CCC(O2)C1C(=O)O (centres undefined) | 11.1% (inactive) | 10.6% (inactive) | 1.55% (inactive) | 9.25% (inactive) | -0.6% (inactive) | 17.6% (inactive) |
| Nc1cc(N)n(C2=NCCN2)n1 | -1.5% (inactive) | -27.5% (inactive) | 8% (inactive) | 11.1% (inactive) | 0% (inactive) | -13.3% (inactive) |
| O=c1nnc(O)c2ccn(O)cc1-2 | -34.6% (inactive) | -19% (inactive) | 1.65% (inactive) | -40.1% (inactive) | -8.95% (inactive) | -7.4% (inactive) |
| CCCCSc1n[nH]c(=O)nc1N | -5.5% (inactive) | -7.95% (inactive) | -3.1% (inactive) | -11.3% (inactive) | -11.6% (inactive) | 3.9% (inactive) |
| CCCCCCCNC(=O)C(Cl)Cl | 7.85% (inactive) | -16.8% (inactive) | -6.65% (inactive) | -2.55% (inactive) | 39.8% (inactive) | 7.4% (inactive) |
| O=C(O)CN1C(=O)NC(C2CC2)(C2CC2)C1=O | -3.15% (inactive) | -7.15% (inactive) | -12.8% (inactive) | -23.2% (inactive) | 8.85% (inactive) | 6.6% (inactive) |
| COc1cc(OC)cc(OCc2nc3cc(C(F)(F)F)ccc3nc2-c2ccccc2)c1 | -17.8% (inactive) | -3.5% (inactive) | 5.9% (inactive) | -6.2% (inactive) | -0.95% (inactive) | -53.8% (inactive) |
| C/C=C/C#CC#C/C=C/C=C/CC | 10.1% (inactive) | 0.7% (inactive) | -1.35% (inactive) | 8.6% (inactive) | 16.6% (inactive) | -2.05% (inactive) |
| O=Ic1ccccc1 | 16.6% (inactive) | 0.2% (inactive) | 1.5% (inactive) | 10.9% (inactive) | -0.3% (inactive) | -8.8% (inactive) |
| C/C(Cc1cccc2ccccc12)=N/NC(N)=O | 2.35% (inactive) | -27.8% (inactive) | -19.1% (inactive) | -8% (inactive) | -12.1% (inactive) | -8.45% (inactive) |
| CN1CCN(c2ccncc2S(=O)(=O)N2CCN(C)CC2)CC1 | -17.2% (inactive) | -12.7% (inactive) | 1.2% (inactive) | -15.4% (inactive) | -11.4% (inactive) | -2.5% (inactive) |
| CCc1cccc(C(=O)O)c1N | 26.4% (inactive) | 5.75% (inactive) | 15.7% (inactive) | 3.65% (inactive) | -3.75% (inactive) | 0.9% (inactive) |
| Cc1nc(-c2ccccc2)ncc1C(O)CN(C)C (centres undefined) | -4.7% (inactive) | -6.45% (inactive) | 5.35% (inactive) | 2.35% (inactive) | -30.4% (inactive) | -6.6% (inactive) |
| CC1(C)C=CC=C(C(=O)O)C=C1 | -23.1% (inactive) | -24% (inactive) | -34.2% (inactive) | -21.4% (inactive) | -13.7% (inactive) | -14.7% (inactive) |
| CC(=O)OC1C=CCC2C(=O)C3=C(C(=O)c4ccccc4C3=O)C(=O)C12 (centres undefined) | 72.6% (active) | 21.3% (inactive) | 28% (inactive) | 36.6% (inactive) | 65% (inactive) | 33.2% (inactive) |
| C=CCOC/C=C\CCOCC/C=C/COCC=C (tested in a mixture with another compound) | 5% (inactive) | 1.3% (inactive) | 6.25% (inactive) | -13.6% (inactive) | 2.45% (inactive) | 2.35% (inactive) |
| COc1c(O)c2c3c(cc(C)cc3c1C(C)C)OC2 | 93.3% (active) | 94.5% (active) | 94.3% (active) | 93.1% (active) | 93.4% (active) | 93.1% (active) |

| Compound | growth inhibition [1] | growth inhibition [2] | growth inhibition [3] | growth inhibition [4] | growth inhibition [5] | growth inhibition [6] |
| --- | --- | --- | --- | --- | --- | --- |
| O=C(O)CCc1ccncc1 | 2.25% (inactive) | 9% (inactive) | 12.8% (inactive) | -1.7% (inactive) | 7.1% (inactive) | -0.95% (inactive) |
| Cc1cc2c(c(C(=O)NCCC(=O)O)c1)Oc1c(cc(C)cc1C(=O)NCCC(=O)O)S2 | -26.9% (inactive) | -13.6% (inactive) | -8.2% (inactive) | 3.95% (inactive) | -44.1% (inactive) | -2.65% (inactive) |
| Nc1nc(CCC(=O)Nc2cccc(C(F)(F)F)c2)cc(-c2cccc3ccccc23)n1 | -15.2% (inactive) | 17.4% (inactive) | 29.1% (inactive) | 0.8% (inactive) | 23.1% (inactive) | 2.3% (inactive) |
| CCCCC(O)CNc1ccccc1 (centres undefined) | -7.4% (inactive) | 14.7% (inactive) | 5.7% (inactive) | -5.75% (inactive) | 9.65% (inactive) | 3.75% (inactive) |
| C=CCc1c(O)c2ccccc2[nH]c1=O | -5.35% (inactive) | 15.6% (inactive) | -25.9% (inactive) | 12.7% (inactive) | 4.45% (inactive) | 1.5% (inactive) |
| Fc1ccccc1-c1ccccc1 | -26.4% (inactive) | -1.5% (inactive) | -13.5% (inactive) | -37.5% (inactive) | -10.8% (inactive) | -11.2% (inactive) |
| O=C1C(c2ccccc2)=C(c2ccccc2)c2ccccc21 | -8.2% (inactive) | 19.6% (inactive) | 21% (inactive) | -18.4% (inactive) | 32% (inactive) | 14.4% (inactive) |
| C=CC[n+]1cccc(Oc2ccc([N+](=O)[O-])cc2[N+](=O)[O-])c1 | 73.7% (active) | 12.4% (inactive) | 63.5% (inactive) | 31.3% (inactive) | 18.1% (inactive) | 54.7% (inactive) |
| COC(=O)C1=C(O)C(C(=O)OC)[C@@]2(O)[C@@H](C(=O)OC)[C@H](C)C[C@@H]1[C@@H]2C(=O)OC (some centres undefined) | 41.6% (inactive) | 15.4% (inactive) | 47% (inactive) | -1.05% (inactive) | 23.1% (inactive) | 38.5% (inactive) |
| Cc1ccc(C(C)C)c(OCC2=NCCN2C)c1 | -7.15% (inactive) | -3.15% (inactive) | 3.35% (inactive) | 0.4% (inactive) | -16.1% (inactive) | -10.2% (inactive) |
| CC1(C)C(=NNC(=O)C[N+](C)(C)C)C(C)(C)C1=NNC(=O)C[N+](C)(C)C | -0.4% (inactive) | -11.9% (inactive) | -32.9% (inactive) | -46.4% (inactive) | -0.15% (inactive) | -13.5% (inactive) |
| CC1(C(=O)N2c3ccccc3C=CC2C#N)CC2C=CC1C2 (centres undefined) | -19.9% (inactive) | 4.6% (inactive) | 1.9% (inactive) | 7.6% (inactive) | -2.4% (inactive) | -15.9% (inactive) |
| CCCCOC(=O)CCCCCCCCC(=O)OCCCC | 23.6% (inactive) | -9% (inactive) | 2.05% (inactive) | -14.1% (inactive) | 0.2% (inactive) | 28.4% (inactive) |
| NS(=O)(=O)c1ccc(NC(=O)c2cccc3c(=O)c4ccccc4[nH]c23)cc1 | -2.55% (inactive) | -1.95% (inactive) | -13.2% (inactive) | 14.8% (inactive) | -6% (inactive) | -14.1% (inactive) |
| CC1NC(=O)C2CCCN2C(=O)C2CCCN2C(=O)C(C(C)C)NC(=O)C(Cc2ccccc2)NC(=O)C(Cc2ccccc2)NC(=O)C2CCCN2C(=O)C2CCCN2C(=O)C(Cc2ccccc2)NC(=O)C(Cc2ccccc2)NC1=O (centres undefined) (cyclo(AFFPPFFVPP); configuration not given here) | 6.65% (inactive) | -8.5% (inactive) | -2.35% (inactive) | 2.8% (inactive) | 1.25% (inactive) | 16.6% (inactive) |
| Nc1ccn(C2OC(CCl)C(O)C2O)c(=O)n1 (centres undefined) | 17.2% (inactive) | 3.2% (inactive) | -4.15% (inactive) | 4.1% (inactive) | -39.9% (inactive) | -36.1% (inactive) |
| C/C=C(/C)c1cccc(OCc2ccccc2)c1OCc1ccccc1 | -19.1% (inactive) | 9.35% (inactive) | -5.65% (inactive) | -21.6% (inactive) | -17.3% (inactive) | -7.05% (inactive) |
| C/C(CCl)=N/NC(N)=S | -13.2% (inactive) | -2.5% (inactive) | -18.4% (inactive) | 7% (inactive) | -11.9% (inactive) | -12.5% (inactive) |
| CC(C)=CC(=O)OC1C2C(C)C(=O)OC2C(O)C(C)C2C=CC(=O)C21C (centres undefined) | 3.15% (inactive) | -3.6% (inactive) | 9.6% (inactive) | 16.9% (inactive) | 11.1% (inactive) | 8.2% (inactive) |
